± gives the standard deviation of the averaged measurements. The full ranking holds about 25,000 sequences; the median of “ln(normalized median fluorescence intensity)” is about 10, and the highest 2% start at about 12. The list comes from a sample in which the highest values are over-represented; it also holds similar and randomly drawn sequences.
The sequences below were run on PfAP2-G AP2 domain (GST-tagged) (assay: gcPBM binding intensity (ln(normalized median fluorescence intensity)); higher = stronger DNA binding).
In short: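 Probes on an Agilent 4 × 180k array were primer-extended, double-stranded and 36 bp long, taken from intergenic genomic regions, with negative controls added. GST-tagged P. falciparum DNA-binding domains from E. coli, about 25 μg on average, were applied to the array for 1 h in 1× PBS containing 1% milk, 0.2 mg/ml BSA, 0.5% salmon testes DNA and 0.03% Triton X-100. Binding intensity, obtained after Alexa488 anti-GST antibody detection and a 488 nm scan, is the highest Masliner-normalised natural-log median intensity across replicate spots of either probe orientation.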

Sequence | gcPBM binding intensity (ln)
GTAATTTTAAAGAAAAGTACACATTTATTAATTATT [XGTACX_site4468] | 11.5 ± 1.2
ATATATACGTATGAATGTATATTTGTTTGATTTTTT [CACACA_negctrl_site835] | 9.88 ± 0.12
TTTTTGTATTCTACCTTAACAATCTTAAAGATTTTT [CACACA_negctrl_site1157] | 9.97 ± 0.11
TAGATATATAATTTGCGTACACAAATAATATATTTT [XGTACX_site6397] | 11.4 ± 0.97
CCAATGAGGATATATACACACATACATTAAAAAAAT [CACACA_site5090] | 10 ± 0.17
ACACAAAAATAAAAATGTACAAATTAAAAAAAATGA [XGTACX_site2083] | 10.8 ± 0.42
TGGTTAATATGTGAAAGTACATATTATATTAAAATG [XGTACX_site2636] | 11.1 ± 0.58
TCACATATATATTAATGTACATATATTTTTTATGTA [XGTACX_site5125] | 11.2 ± 0.54
AGTATGTAAATGTGCCATATATATATTAAATACATA [CACACA_negctrl_site14] | 10.1 ± 0.23
ATATATATATAATGTGTACACACATATGTATTTATA [CACACA_site8170] | 11.7 ± 0.67
GACAAAATGATAGGGACACACAATATCAATGTTTAA [CACACA_site765] | 10.7 ± 0.51
AACCATAAAAAGTGTACACATATAAAAAATATGGAA [CACACA_site4199] | 11.7 ± 1.1
AAAACTATAATGAATAGTACATAAAAATGGATATAT [XGTACX_site6056] | 11 ± 0.5
ATTTTAGAATTTAATACACACAAAAAAAAAAAATTA [CACACA_site3704] | 10 ± 0.33
TATTTCAAATGTTATGTGCACATATTAATCCTACTT [GTGCAC_site9738] | 10.5 ± 0.28
TTACACATATTATATATATATAAAAAAAAAAAATAT [CACACA_negctrl_site1684] | 9.82 ± 0.29
AAAGATAAAATATTATGTACATATATATATATATAT [XGTACX_site5079] | 11.1 ± 0.56
GGTAGTTATTATCTCCGTACTTATAAAGAAAAAAGG [XGTACX_site4674] | 10.9 ± 0.63
AATTATTTTATGAAAAGTACACATTGTTTTAATTCT [XGTACX_site4506] | 11.4 ± 0.98
ATAGTATTTTTTATTACACACAAATAAAAAGAAAAA [CACACA_site2087] | 10.2 ± 0.26
ACATCATATTAAGAAAGTACAAAAAGAGAACATATA [XGTACX_site1268] | 11 ± 0.4
CACTTTATACGTAATTGTACTTTTTCTTTTTTTTAT [XGTACX_site3175] | 11.5 ± 0.86
AATACTAAAAAGTGTACACATACATAAAAAATTGCA [CACACA_site5620] | 11.6 ± 0.87

Sequence | gcPBM binding intensity (ln)
TTTTTTTTTTTGTGAGTGCACGTATGAAGAGAAAAA | 10.9 ± 0.8
AAAAAAAAAAAAAGTAGTACATAATATGTTCCTCCT [XGTACX_site8356] | 11.6 ± 1
GGTGTTAAAAAATACACACACAAAAAAAAAAAAAAA [CACACA_site138] | 9.95 ± 0.51
TTTTTTATTAAAAGTAGTACACATGAAAAAAAAAAA [XGTACX_site5524] | 11.8 ± 1
TTTTTTTTTTTTATTTGTACACATTTTCATATTTTT [XGTACX_site4406] | 11.3 ± 0.98
ATTTCTAGTTTAAGATGTACTTTAATAAAAATTATT [XGTACX_site4820] | 11 ± 0.77
TTTGTGTATATATAATGTACATTATATTTTTATTAT [XGTACX_site6506] | 10.9 ± 0.53
TAGTAGTTATCATTAACATGCAATAATATTATTTAA [TGCATGCA_site178] | 9.635 ± 0.035
ATAAAATAAAAGTGTACACAAGAAAATATGTTATGT [CACACA_site6033] | 11.6 ± 0.79
AACAGATAAAAGGGTACACACATATATACCTGTACA [CACACA_site4285] | 11.7 ± 0.99
AAAATTAATGTTGGTTGTACAAAAATTAAATATGGT [XGTACX_site66] | 11.3 ± 0.75
ATAAATCATAAGGAGAGTACATAAATAAAATAATCA [XGTACX_site8825] | 11.2 ± 0.71
AATGAATAAATAAACACACACACATATATAAATATG [CACACA_site6160] | 10.05 ± 0.014
ATATATATATATATATGTACTCATATTTTATTATTT [XGTACX_site898] | 11.4 ± 0.94
ATAAAATATAAAAATTGTACGATAATAATAGTAGGA [XGTACX_site8951] | 10.8 ± 0.36
ATAGCACATTTTTAAGCACACGTTTATTATATATAT [CACACA_site6084] | 10.3 ± 0.24
TTAACCACTAAAAGTACACACATATATACATATATA [CACACA_site3912] | 11.4 ± 0.92
AATTTGTTAATATTTTGTACACATAATATAAAAACA [XGTACX_site2224] | 11.3 ± 0.89
AAGAATATTAATATAAATAAGTAAATAAATAAATAA [CACACA_negctrl_site417] | 9.78 ± 0.11
AAATAAATAAGAAACGCATGCATATATAATATATAA [TGCATGCA_site326] | 9.83 ± 0.057
TATATATATTTATACACACAAACATAATACTACTTA [CACACA_site2022] | 10.3 ± 0.22
ATATATGTATATTTTTGTACGCATAAATATATTTTT [XGTACX_site827] | 11.3 ± 0.83
TATGGAACACACCTTAATATGTGATAAAATATGATA [GTGCAC_negctrl_site718] | 10 ± 0.2

Sequence | gcPBM binding intensity (ln)
GCGTAATCTATTTGCACACTTATTTGTTCTTAAAAA [CACACA_site672] | 10.2 ± 0.14
AACTTTATACTTTTTTGTACTTAACCCTTACATTTT [XGTACX_site5798] | 11.1 ± 0.38
GTTATTAAAAACGGGTGTACACATATATAAATATAT [XGTACX_site1234] | 11.6 ± 0.86
TAGTATAAAATTATGTGTACACAAATATAACTTTTC [XGTACX_site5971] | 11.6 ± 0.78
AATGTACACGCACCCACACACAAACAAATATAAATA [CACACA_site7319] | 11.4 ± 1
TTCTAAAATTATATAGTGCAATTATATTAATTTTTC | 9.785 ± 0.078
AATAGTAATTTGAATACACACAATAATATATTTATA [CACACA_site7055] | 9.96 ± 0.042
ATTTTTATTTTTTTTGTGCACATTTTCATTTTCTAT [GTGCAC_site9580] | 10.54 ± 0.085
ATAACATACATAACAACACACAATATTTATATGTAT [CACACA_site210] | 9.85
TTTTATAAATATTTTTGTACACATTTAAATATTATT [XGTACX_site4973] | 11.3 ± 0.59
TATTATATATAATATTGTACATTAAAATATTAAAGA [XGTACX_site3698] | 10.9 ± 0.67
TTTCATTTTAGAAGTACACACAAAAAATAAAATAAT [CACACA_site2141] | 11.6 ± 0.92
GGATAAGAAAAGAAGTGTACATATATATATATATAT [XGTACX_site8290] | 11.2 ± 0.68
TATATATATATATATAGTACATATTAATTAATTTAT [XGTACX_site8198] | 10.8 ± 0.63
GAGATATAAAAGTGTACACATATTGTTATCCATATT [CACACA_site5441] | 11.8 ± 1
ATTTTTTTTTTTTATAGTGGATCCACATTTGCCATT [CACACA_negctrl_site1284] | 10.3 ± 0.36
ATAATACAATTTATAACACACACACTATAATACATA [CACACA_site8338] | 10.025 ± 0.007
TAAAAATATTTTCATTGTACATATATATAAATATAT [XGTACX_site1123] | 10.9 ± 0.61
AAAAAAATAACAAAGTGTACTTTTATATTTTACATA [XGTACX_site8954] | 11.3 ± 0.93
TATATAATATTACGTTGTACACTTTAATCTCCCTTC [XGTACX_site5577] | 11.1 ± 0.7
ATATGTATGAAGTGTACACATATATTGTATTTTCTT [CACACA_site5503] | 11.7 ± 0.91
TATATATTCATGTGTACACACAAAAAAAAATAAAGT [CACACA_site2207] | 11.7 ± 0.9
ATATATATATATATATGTACATATTTTATTTAATTT [XGTACX_site1807] | 11.2 ± 0.69

Sequence | gcPBM binding intensity (ln)
TTTTCTCTAAAAAGGTGTACAACTAATAATGCACTG [XGTACX_site6074] | 11.7 ± 0.83
AAATTATAATATAATACACACATAAAAAAAAAATCA [CACACA_site3634] | 9.975 ± 0.049
GTTCATAAAAATTTTTGTACCCATAAAATATTCCTC [XGTACX_site8611] | 11.2 ± 0.65
TATGCTATTATATATGTACACACCAATTTATTTATA [CACACA_site3918] | 11.3 ± 0.74
ATAACAAAATAAAACACACACACAAATGTACAGATA [CACACA_site5358] | 11.1 ± 0.72
ATGTTCTTTAAAACCACACACCCCCCAACCCCCCTC [CACACA_site2373] | 11.7 ± 1
TTAACTTATTTGTAAAGTACATTAATAAAAAGAAAA [XGTACX_site1588] | 11.1 ± 0.42
TTATATTTTTTAATTACACACAATTTTTATAAATAT [CACACA_site4148] | 9.985 ± 0.021
AAAATTTCTTTTTTTTGTACATATATAATAATATAT [XGTACX_site7107] | 10.9 ± 0.62
ATGTATATATTTTTATGTACATATTTTTAATTTATA [XGTACX_site2982] | 11.4 ± 0.87
TATAAAAGGTAAGAGTGTACAAGTAAAAAATTTTTA [XGTACX_site771] | 11.2 ± 0.7
AAGAAATATATATATATATATATATATATATATGTA [TGCATGCA_negctrl_site442] | 9.67 ± 0.16
TCGTATTTAAAATGTAGTACATAATTTGAAAAATAA [XGTACX_site5832] | 11.6 ± 0.83
TAATATAGTATAGTATGTACATATAATTAGAATATT [XGTACX_site4053] | 11.3 ± 0.77
TATTAAAAATGTTAAGTGCAAAAATAAAAATTGTGG [GTGCAC_site9854] | 10.2 ± 0.17
ATATAAATATGACACACACACAAAAAAAATAAAGAC [CACACA_site6208] | 10.3 ± 0.2
AAAAAAGATATATAAACACACATATTTATATACACA [CACACA_site6866] | 9.66 ± 0.16
TCCTTTCTTTTTTAAACATGCATATGTAATATAAAT [TGCATGCA_site979] | 10 ± 0.26
TCATATTTCCATAGGAGTACATAAAAAAAATAATAT [XGTACX_site7601] | 11.7 ± 1.2
CATATTCCCCCCCACACACACACACGCATACATACC [CACACA_site7148] | 11.8 ± 0.6
TACACCAGTTGTGGGAGTACACAAAAAAAGGGAAAA [XGTACX_site6047] | 11.7 ± 1
TTTTTTTTTTTTTTTTTTATATTTCATAATTTCATT [XGTACX_negctrl_site579] | 9.33 ± 0.71

From the supplement of paper PMC11417369
